This note sets out measurements from PubChem BioAssay (NCATS).

Experiment [1] concerns the target Luciferin 4-monooxygenase (Photinus pyralis) (UniProt P08659). In words: Biochemical firefly luciferase enzyme assay for NPC (AID 624030). Note: nearly all actives have a fitted effect of over 70% in size. Note: potency is the fitted concentration of half-maximal effect. The note with it: purified P. pyralis luciferase, luminescence, 5 min; series mostly up to 58.6 µM. An outline of the steps: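 Direct inhibition of firefly luciferase enzyme (10 nM final, 50 mM Tris Acetate) assessed by luminescence within 5 minutes. Percent activity scaled between DMSO and PTC124 positive control, with concentration-effect curves classified by fit quality and response.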

Experiment [2] is described as follows: S16 Schwann cell viability assay (CellTiter-Glo assay) (AID 624031).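 Note: cellular ATP luminescence as a viability measure; plate controls were DMSO-treated cells for no effect and cell-free wells for full effect; nearly all actives have a fitted effect of over 70% in size.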 The note with it: S16 rat Schwann cells viability, 24 h; series mostly up to 57.5 µM. An outline of the steps: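 Native S16 rat Schwann cells, 500-750 cells/well in DMEM with 10% FBS, dosed with compound after overnight culture and incubated 24h at 37 degree Celsius/5% CO2. Viability by CellTiter-Glo luminescence; % activity normalized to no-cell wells and DMSO-treated cells.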
For orientation: In ATP-based viability assays light output follows the ATP content of the culture.

Experiment [3] in a line: S16 Schwann cell PMP22 intronic element firefly luciferase assay (AID 624032). Note: nearly all actives have a fitted effect of over 30% in size. Note: potency is the fitted concentration of half-maximal effect. The note with it: S16 rat Schwann cells, PMP22 element FLuc, 24 h; series mostly up to 57.5 µM. In outline: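 Luciferase reporter of PMP22 intronic-element expression in stably transfected S16 rat Schwann cells, read by ONE-Glo luminescence after 24 h compound exposure at 37 C. Activity scaled between DMSO (0%) and positive-control PTC124; concentration-effect curves quality-classified.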

A short description of experiment [4]: S16 Schwann cell PMP22 intronic element beta-lactamase assay (AID 624044; calls by dose curve; note: nearly all actives have a fitted effect of over 15% in size; note: potency is the fitted concentration of half-maximal effect). As to conditions: S16 rat Schwann cells, PMP22 element beta-lactamase FRET, 24 h; series mostly up to 38.3 µM. In outline: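 Rat S16 Schwann cells with beta-Lac driven by a PMP22 intronic element, compound-treated 24 h at 37 °C. LiveBLAzer FRET B/G read: 460 nm normalized to potassium clavulanate vs DMSO; 535 nm FRET as viability; concentration-effect curves classified.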

A short description of experiment [5]: Cytotoxicity counterscreen for NFkB agonists and antagonists (AID 624476). Note: potency is the fitted concentration of half-maximal effect. As to conditions: NFkB reporter cell line viability counterscreen; series mostly up to 46.1 µM. In general terms: Counterscreens check selectivity or assay interference.
Experiment [6] can be described thus: qHTS Assay for Identification of Small Molecule Agonists for NFkB Signaling Pathway. (AID 624478). Note: 0% is about no effect. As to conditions: NFkB pathway reporter cell assay, agonist mode, cells co-stimulated with 10 pM TNF alpha; series mostly up to 46.1 µM. In outline: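 NFkB-bla ME-180 cells (beta-lactamase reporter under NFkB response element) were plated overnight, treated with compound plus TNF alpha at 10 pM final (its EC50) for 5 hrs at 37 C, then loaded with LiveBLAzer substrate for 2 hrs.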
In general terms: In qHTS, concentration-response curves come from the screen itself.

The nature of experiment [7]: qHTS Assay for Identification of Small Molecule Antagonists for NFkB Signaling Pathway. (AID 624479; calls by dose curve; note: potency is the fitted concentration of half-maximal effect). The note with it: NFkB pathway reporter cell assay, antagonist mode; series mostly up to 38.3 µM.
Experiment [8] in a line: Cell Proliferation Assay against the TMD8 Cell Line (AID 651645).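 Note: cells exposed to compound for 48 h before reading.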 The note with it: TMD8 DLBCL cell line proliferation/viability; at 46.1 µM (top of the series) unless noted. An outline of the steps:
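Seed log-phase TMD8 cells in RPMI containing 5% FBS, add compounds at once, incubate 48 hours at 37C. Equilibrate to room temperature, add CellTiter-Glo, read luminescence after 15 minutes and express relative to DMSO and bortezomib controls.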

Experiment [9] can be described thus: Cell Proliferation Assay against the HBL1 Cell Line (AID 651646).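 Note: cells exposed to compound for 48 h before reading.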 As to conditions: HBL1 DLBCL cells; at 46.1 µM (top of the series) unless noted. In outline:
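Luminescent ATP read-out (CellTiter-Glo) after 48 h compound exposure of HBL1 cells at 37 °C; percent activity was scaled between DMSO as 100% and 9.2 uM bortezomib (final) as 0%.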

Experiment [10] in a line: Cell Proliferation Assay against the TMD8 Cell Line (Caspase readout at 8 hrs) (AID 651713). Note: potency is the fitted concentration of half-maximal effect. As to conditions: TMD8 lymphoma cells, caspase activation luminescence; series mostly up to 46.1 µM. An outline of the steps:
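TMD8 cells (500/well) in phenol red-free RPMI with 5% FBS were treated with compounds for 8 h at 37C, 5% CO2. Caspase-Glo 3/7 luminescence was read after 15 min at room temperature and normalised to DMSO (0%) and 9.2 uM bortezomib (100%).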

A short description of experiment [11]: Cell Proliferation Assay against the TMD8 Cell Line (Caspase readout at 16 hrs) (AID 651712). Note: potency is the fitted concentration of half-maximal effect. The note with it: TMD8 lymphoma cells, caspase activation luminescence; series mostly up to 46.1 µM. An outline of the steps: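 Apoptotic response of TMD8 cells was judged from caspase 3/7 activation following a 16 hour compound incubation at 37 °C. Luminescent signal was converted to percent activity, with DMSO set as 0% and 9.2 uM final bortezomib as 100%.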

Experiment [12] deals with Glutaminase kidney isoform, mitochondrial (Homo sapiens) (UniProt O94925). In words: qHTS for Inhibitors of Glutaminase (GLS): LOPAC Validation (AID 624146). Note: potency is the fitted concentration of half-maximal effect; nearly all actives have a fitted effect of over 60% in size. The note with it: glutaminase enzyme activity inhibition. In outline: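 Two-point fluorescence kinetic (t0, 30 min RT) for hKGA; glutamate detected via glutamate oxidase–HRP–Amplex Red. Substrate: 1 mM L-glutamine solution; buffer 45 mM KH2PO4, pH 8.2.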
Sequence of Glutaminase kidney isoform, mitochondrial (Homo sapiens) (O94925 whole entry, looked up, canonical isoform): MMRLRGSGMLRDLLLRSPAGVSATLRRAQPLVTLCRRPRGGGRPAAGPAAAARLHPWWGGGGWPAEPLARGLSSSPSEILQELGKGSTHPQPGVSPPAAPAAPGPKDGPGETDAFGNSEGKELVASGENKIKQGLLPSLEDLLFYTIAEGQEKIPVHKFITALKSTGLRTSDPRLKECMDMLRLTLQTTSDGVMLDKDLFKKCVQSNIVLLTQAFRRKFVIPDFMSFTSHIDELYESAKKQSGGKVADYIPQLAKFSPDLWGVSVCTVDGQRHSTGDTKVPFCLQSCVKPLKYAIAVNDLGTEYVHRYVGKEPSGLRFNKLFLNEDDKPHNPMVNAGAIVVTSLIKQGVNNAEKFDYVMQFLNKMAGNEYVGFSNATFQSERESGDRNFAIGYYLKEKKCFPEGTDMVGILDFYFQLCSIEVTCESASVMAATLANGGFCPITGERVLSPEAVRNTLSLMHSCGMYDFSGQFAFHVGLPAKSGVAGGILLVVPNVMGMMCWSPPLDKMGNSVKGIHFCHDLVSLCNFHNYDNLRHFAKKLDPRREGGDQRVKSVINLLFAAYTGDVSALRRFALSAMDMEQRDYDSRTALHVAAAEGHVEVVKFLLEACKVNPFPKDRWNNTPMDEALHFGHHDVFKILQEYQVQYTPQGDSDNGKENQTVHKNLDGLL

The target in experiment [13] is Glucagon-like peptide 1 receptor (Homo sapiens) (UniProt P43220). In words: qHTS of GLP-1 Receptor Agonists: LOPAC Validation (AID 624148).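 Note: luminescence from a luciferase reporter switched on by cAMP; 0% is about no effect; higher luminescence signal means agonism.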 As to conditions: GLP-1R agonist cell assay; series mostly up to 46.1 µM. In outline:
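Agonism scored as increased luciferase luminescence driven by cAMP in HEK293 clones carrying GLP-1R. Cells settled 12 hours, received compound for 4-6 hr at 37 deg C, 5% CO2, and were read after 12 min detection reagent at RT.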

Experiment [14] in a line: qHTS of Nrf2 Activators: LOPAC Validation (AID 624149). Note: 0% is about no effect. As to conditions: Nrf2/ARE reporter cell assay; series mostly up to 46.1 µM. In outline: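 AREc32 cells carrying an ARE-driven firefly luciferase were grown overnight in OPTI-MEM with 5% FBS, then exposed to compounds for 24 hr at 37 deg C. Luciferase signal was read after 30 min with Steady-Glo at RT.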
Experiment [15] can be described thus: HTS Assay for Allosteric Antagonists of the Human D2 Dopamine Receptor: Hit Validation in HTRF (AID 624455).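 Note: stable D1 dopamine receptor cell line scored for blocking the D1 response; % is set by controls: 0 for no effect and ±100 for the full control effect.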 As to conditions: Cells stably expressing D1 dopamine receptor, inhibition mode; series mostly up to 46.1 µM. In outline:
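Hits were examined in an HTRF assay using cells stably expressing the D1 dopamine receptor, scoring inhibition of the D1-mediated response. The preceding primary screen tracked calcium flux after an EC80 dopamine addition in force-coupled, inducible Hek293 Trex D2 cells.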

Inconclusive results are not listed. Active and inactive are the calls of the source. Unless noted, calls come from the whole dose curve; as a rule, active = well fitted curve in the direction sought with a large enough effect; inconclusive = small, poorly fitted or top-dose-only effect, or another doubt; inactive = no such curve, though single readings can be large; an effect the other way counts as inactive or inconclusive.

Sequence of Luciferin 4-monooxygenase (Photinus pyralis) (P08659 whole entry, looked up): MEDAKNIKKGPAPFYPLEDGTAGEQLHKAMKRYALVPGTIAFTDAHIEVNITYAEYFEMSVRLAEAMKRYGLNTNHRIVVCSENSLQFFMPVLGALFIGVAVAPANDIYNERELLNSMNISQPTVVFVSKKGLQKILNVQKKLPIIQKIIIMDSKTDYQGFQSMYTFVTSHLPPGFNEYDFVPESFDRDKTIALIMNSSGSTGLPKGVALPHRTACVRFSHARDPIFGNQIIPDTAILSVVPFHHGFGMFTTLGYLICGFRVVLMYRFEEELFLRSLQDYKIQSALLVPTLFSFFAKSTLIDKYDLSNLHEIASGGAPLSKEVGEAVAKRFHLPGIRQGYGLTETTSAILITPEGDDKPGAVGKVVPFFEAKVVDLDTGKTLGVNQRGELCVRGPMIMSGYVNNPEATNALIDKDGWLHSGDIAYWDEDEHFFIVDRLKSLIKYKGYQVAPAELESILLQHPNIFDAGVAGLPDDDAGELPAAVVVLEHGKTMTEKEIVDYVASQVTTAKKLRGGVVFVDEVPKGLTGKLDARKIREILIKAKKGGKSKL
Sequence of Glucagon-like peptide 1 receptor (Homo sapiens) (P43220 whole entry, looked up): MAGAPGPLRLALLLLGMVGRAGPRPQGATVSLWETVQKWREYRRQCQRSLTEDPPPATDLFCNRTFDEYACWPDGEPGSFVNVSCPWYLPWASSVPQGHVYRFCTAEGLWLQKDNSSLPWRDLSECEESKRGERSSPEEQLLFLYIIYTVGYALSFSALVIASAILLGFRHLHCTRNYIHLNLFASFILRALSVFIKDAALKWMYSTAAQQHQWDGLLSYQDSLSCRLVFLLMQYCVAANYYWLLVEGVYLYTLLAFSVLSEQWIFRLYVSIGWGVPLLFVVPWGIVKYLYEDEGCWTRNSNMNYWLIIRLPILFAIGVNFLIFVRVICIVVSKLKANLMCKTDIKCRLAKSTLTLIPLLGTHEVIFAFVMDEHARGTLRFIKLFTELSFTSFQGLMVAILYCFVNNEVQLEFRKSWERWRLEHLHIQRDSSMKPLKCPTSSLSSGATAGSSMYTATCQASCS

With `CCCC(=O)O[C@]1(C(=O)CCl)[C@H](C)C[C@@H]2[C@H]3CCC4=CC(=O)C=C[C@]4(C)[C@@]3(F)C(=O)C[C@@]21C`, the Potency result in [1], in experiment [2], in experiment [3] and in experiment [4] was “inactive” each time.

Consider `CCOc1cc2ncc(C#N)c(Nc3ccc(OCc4ccccn4)c(Cl)c3)c2cc1NC(=O)/C=C/CN(C)C`, for which the Potency in experiment [5] was 37.2 µM (active); in experiment [7], 7.49 µM (active); in [10], 23.5 µM (active). Moreover, in [6], the outcome was inactive. Also, in experiment [8], the viability (% of control) was -0.655%. The viability, percent of control in [9] was 1.48%.

Take `O=c1cc(C2=CC=CC3Sc4ccccc4SC23)oc(N2CCOCC2)c1` (stereo not given): the outcome in experiment [6] was inactive. Further, the viability (% of control) in experiment [8] stood at 10.5%. In experiment [9], the viability, percent of control was found to be 31.5%. Also, the Potency in experiment [11] was 8.33 µM (active); in experiment [10] it was 7.43 µM (active).

For the compound `O=C(Nc1ccc(Br)cc1)c1cc(Br)c(Br)s1`, the Potency in [1] is 16.1 µM (active). In addition, the Potency entry in experiment [3] and in experiment [4] was “inactive” each time.

Turning to `Cc1nnc(C(C)C)n1C1CC2CCC(C1)N2CC[C@H](NC(=O)C1CCC(F)(F)CC1)c1ccccc1` (stereo not given in full), the Potency result in experiment [5], in [7], in experiment [11] and in experiment [10] was “inactive” in each case. The compound was called inactive in experiment [6]. The viability (% of control) in [8] came to 86.2%. In addition, the viability, percent of control in experiment [9] worked out at 87.3%.

Consider `CC(C)(C)C(=O)OCOC(=O)[C@@H]1N2C(=O)[C@@H](N=CN3CCCCCC3)[C@H]2SC1(C)C`, for which the Potency entry in [1], in [2] and in [4] was “inactive” throughout.

On to `CC(Cc1ccc(O)c(O)c1)C(C)Cc1ccc(O)c(O)c1` (stereo not given), for which, in experiment [2], the Potency result was “inactive”. Further, the Potency is 8.09 µM (active) in [3] and 22.4 µM (active) in experiment [4].

Turning to `C[C@@H]1CCN(C(=O)CC#N)C[C@@H]1N(C)c1ncnc2[nH]ccc12`, the Potency result in experiment [5], in experiment [11] and in experiment [10] was “inactive” throughout. In addition, the compound was classed as inactive in experiment [6]. Further, the viability (% of control) in experiment [8] worked out at 76.9%. In experiment [9], the viability, percent of control was 97.5%.

Turning to `CN1Cc2c(N)cccc2C(c2ccccc2)C1` (stereo not given), the Potency entry in experiment [1], in experiment [2], in experiment [3] and in experiment [4] was “inactive” each time. In addition, in experiment [12], the Potency was 12.6 µM (active). The result in [13], in experiment [14] and in experiment [15] was inactive.
